The source of these data is PMC5540273 (PLoS ONE, 2017).

In assay [1] the test system is TYK2(JH1domain-catalytic).
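Note: kd values determined as follow-up on hits from a single-replicate KINOMEscan panel screen.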

The Kd is a measure of binding affinity in units of concentration. Higher therefore signals a looser complex. Regarding `N#Cc1ccc(-c2cc(-c3c[nH]nc3-c3ccccn3)ccn2)cc1` [GW693028], in the assay with TGFBR2, the Kd was determined as 580 nM.

Consider `c1ccc(-c2cc(-c3c[nH]nc3-c3ccccn3)ccn2)cc1` [GW576604], for which the Kd in the assay with TNNI3K was over 10 µM.

In the assay with TRPM6, `CCn1cnc2c(N)ncnc21` [GW345098] registered an equilibrium dissociation constant (Kd) of 240 nM. For `CN(C1=C(c2ccccc2)C(=O)NC1=O)c1ccccc1` [SB-334860], the Kd in the assay on TXK is over 10 µM.

With `O=C(NCCNc1ccnc(Nc2ccc(F)cc2)n1)c1cc2ccccc2s1` [GSK1379874], the Kd in the assay with TXK is over 10 µM. As to `Cc1ccc(NC(=O)c2ccnc(N3CCN(C)CC3)c2)cc1-c1ccc(C(=O)NCC2CC2)cc1` [GW775604], the Kd (in assay [1]; with ULK2) was over 10 µM in each case. Take `NS(=O)(=O)c1cccc(-c2ccc3nccc(-c4cccc(S(N)(=O)=O)c4)c3c2)c1` [GW867253]: the Kd in the assay on ULK2 was over 10 µM.

In the assay with WNK4, `O=C1NC(=O)C(N2CCc3ccccc32)=C1c1cccc(Cl)c1` [SB-408010] gave a Kd of over 10 µM.
